Bioassay records as filed in PubChem BioAssay.
Sm TGR block – qHTS Assay for the Inhibitors of Schistosoma Mansoni Peroxiredoxins | purified TGR, DTNB reduction, TNB absorbance 405 nm | Potency, µM (series often up to 114 µM), hits mostly inhibitors | 360,000 tested, 3% active; active = well fitted inhibition curve with a large enough effect; inconclusive = small, poorly fitted or top-dose-only effect; inactive = no such curve, though single readings can be large or run the other way; also: nearly all actives have a fitted effect of over 60% in size
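First, TGR (20 nM dispensed) and NADPH were mixed with compound. Second, a 15 min room-temperature incubation followed. Third, further NADPH and then DTNB were added to start the reaction. Finally, TNB absorbance was monitored kinetically.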
Shiga inhibitor – A qHTS for Small Molecule Inhibitors of Shiga Toxin. AID 2315, 2010. 290,000 tested, 9.2% active. inhibition, % at 38.7 µM. Vero cells, Shiga toxin protein synthesis inhibition reporter; in the data active = inhibition mostly above about 28%, no sharp cut-off; inactive = mostly below about 43%
Cycloheximide cs – Cycloheximide Counterscreen for Small Molecule Inhibitors of Shiga Toxin; 300,000 tested, 12% active; cell reporter, cycloheximide protein synthesis inhibition counterscreen; AID 2314, 2010; max response, %; in the data active = max response mostly above about 13%, no sharp cut-off; inactive = mostly below about 14%; also: read at 38.3 µM for the half of the compounds with a filed dose
FMDV antiviral – High Throughput Screening for Foot and Mouth Disease Virus Antivirals; Potency, µM (top dose mostly 57.9 µM), most hits filed as inhibitors; FMDV antiviral cell-based qHTS; 410,000 tested, 1.2% active; AID 1159524, 2015; calls by dose curve; tested in HEK293T cells; also: read-out not given here; nearly all actives have a fitted effect of over 45% in size
Numbers stand for hits; - = inactive; ? = inconclusive; . = no result shown; ! = a repeat was not active. In the library only some 12% were active in any assay of this set; here they are far more common.

SMILES | Sm TGR block | Shiga inhibitor | Cycloheximide cs | FMDV antiviral
Cc1ccc(/C(O)=C2\C(=O)C(=O)N(C)C2c2ccccc2[N+](=O)[O-])cc1 (stereo not given) | - | . | 36.9 | -
CSc1ccccc1C(=O)Nc1nc2ccccc2[nH]1 | - | 73 | 39 | -
Nc1ccc(CN2CCCCCC2)cc1 | - | - | - | -
COc1ccccc1-c1ccc(SCc2ccc([N+](=O)[O-])cc2)nn1 | - | - | - | -
CCOC(=O)[C@]12Cc3ccccc3[C@H]1N(Cc1ccccc1)C(=O)c1ccccc12 | . | . | . | -
CCn1c(SCC#N)nc2ccccc2c1=O | - | - | - | -
Cc1ccc(OCC(=O)c2cc(C)n(C)c2C)c([N+](=O)[O-])n1 | ? | 80.3 | 29.5 | -
Cc1ccc(C(=O)Nc2ccc(C(=O)N3CCCCC3)cc2)o1 | - | 52 | 26 | -
CCN1CC2([N+](=O)[O-])C=CC(=O)C([N+](=O)[O-])(C1)C2CC(=O)c1ccccc1 (stereo not given) | 12.6µM | - | - | -
Cc1ccc2c(c1)c1c(c(=O)n(-c3cccc(Cl)c3)c(=O)n1C)n2C | - | . | . | -
Cc1ccccc1-c1noc(-c2cccnc2N(C)Cc2ccc(Cl)cc2)n1 | - | . | . | -
COc1ccc(/C=C2/CCCC(CN(C)C)C2=O)cc1 (stereo not given) | . | . | . | -
CO[C@H]1[C@H](NC(=O)c2ccco2)c2ccccc2C12CCN(Cc1cnc(N(C)C)s1)CC2 | . | . | . | -
Cc1ccc(S/C=C\C(=O)c2ccccc2)cc1 | ? | 79 | 44 | -
O=[N+]([O-])c1ccc(O)c(/C=N/Nc2ccccc2Cl)c1 | - | 69 | 40 | -
COc1ccc(-c2noc(N3CCN(c4ccc(C)cc4)C(C)C3)n2)cc1OC (stereo not given) | - | . | . | ?
COC(=O)c1[nH]c2ccc(Cl)cc2c1NC(=O)Oc1ccccc1 | - | 56 | 40 | -
COc1ccc(NC(=O)Nc2ccc3c(c2)CCC3)c(OC)c1 | - | - | - | -
Cc1ccc(-c2cn3c(n2)sc2cc(C(=O)NC4CCCc5ccccc54)ccc23)cc1 (stereo not given) | - | . | . | -
CC(=O)N1c2ccc(S(=O)(=O)Nc3ccc(Cl)cc3C)cc2CC1C (stereo not given) | - | . | . | -
CCCCCCCC(=O)N/N=C(/C)c1c(O)cc(C)oc1=O | - | - | - | -
Cc1ccc(CS(=O)(=O)c2ncc(Cl)c(C(=O)Nc3nc4ccc(F)cc4s3)n2)cc1 | - | . | . | ?
Cn1c2ccccc2c2cnn(CC(=O)N3CCCCC3)c(=O)c21 | - | - | 17.3 | -
Cc1ccc(OCC(=O)NCc2ccccn2)c(Br)c1 | - | 78 | 31 | -
Cn1c(C(=O)Nc2ccc3c(c2)OCO3)cc2sccc21 | - | 92 | - | -
SMILES | Sm TGR block | Shiga inhibitor | Cycloheximide cs | FMDV antiviral
COc1ccc(NC(=O)Cn2nnc(C(=O)NCc3ccccc3Cl)c2N)cc1Cl | - | . | . | -
O=C1/C(=C/c2ccc([N+](=O)[O-])cc2)CCC1C1CCCC1 (stereo not given) | ? | - | 18 | -
Cc1ccc(C)c(SCC(=O)OCC(=O)c2ccco2)c1 | 40µM | - | - | .
CCNc1ncc2nc(CCc3ccccc3)c(=O)n(CCOC)c2n1 | . | . | . | -
C#CCOCCOCCOCCNc1nc(N2CCN(C(=O)[C@H]([C@@H](C)CC)n3cc([C@@H](N)CO)nn3)CC2)nc(N2CCN(C(=O)[C@H]([C@@H](C)CC)n3cc([C@@H](N)CC(C)C)nn3)CC2)n1 | 35.5µM | - | - | -
COc1ccccc1CNC(=O)c1cnn(-c2nccc(-c3cccs3)n2)c1C | . | . | . | -
CCOC(=O)c1c(C)[nH]c(C)c1S(=O)(=O)N1CCCC(C(=O)N2CCN(c3cc(C)ccc3C)CC2)C1 (stereo not given) | - | . | . | ?
Cc1ccc(/C=C2/SC(=O)N(CC(=O)N3CCOCC3)C2=O)s1 | - | - | - | -
Cc1ccc(-c2csc(CC(N)=O)n2)cc1 | - | 66 | 31 | -
Cc1ccc(N2CCN(c3ccc(C)cc3)C2c2cccnc2)cc1 | - | - | 19 | .
COc1ccccc1C1N=C(c2ccccc2C)NO1 (stereo not given) | - | 123 | 44 | -
c1ccc(-c2cn3nc(-c4ccccc4)c(-c4ccccc4)nc3n2)cc1 | - | - | - | -
CCCC(=O)Nc1nnc(SCC)s1 | - | 38 | 19 | -
CN(C)c1ccc(-c2cncnc2NCCc2cnc[nH]2)cc1 | . | . | . | -
CC(C)(C)c1ccc(C(=O)NCc2cccnc2)cc1 | - | - | - | -
O=C(O)c1sc(Nc2ccccc2)nc1-c1ccccc1 | - | . | . | -
Cc1[nH]n(-c2ccccc2)c(=O)c1N=Nc1ccc2c(c1)OCO2 | - | 115 | 32 | -
COC(=O)Nc1nncs1 | - | - | - | -
Cc1ccccc1-c1ccc(C(=O)Nc2cccc(F)c2)o1 | ? | 50 | 47 | -
c1cncc(-c2noc(-c3ccco3)n2)c1 | - | 87 | 56 | -
O=[N+]([O-])c1ccc(-c2cn3c(n2)SCC3)cc1 | . | . | . | -
CCCNc1ccc(-c2nc(-c3ccncc3)no2)cc1[N+](=O)[O-] | - | . | . | -
Brc1ccc2oc(-c3ccn[nH]3)cc2c1 | - | 119.5 | 70.1 | -
CC(=O)N(Cc1cccnc1)c1cccc(-c2nc3ccccc3s2)c1 | - | - | - | -
CCn1c(SCc2cccc(C(F)(F)F)c2)nnc1-c1ccco1 | 28.2µM | - | - | -
SMILES | Sm TGR block | Shiga inhibitor | Cycloheximide cs | FMDV antiviral
O=C(NCCNC(=O)c1cnccn1)c1ccc(Cl)cc1 | - | - | - | -
Cc1ccc(S(=O)(=O)c2nc(S(C)(=O)=O)sc2N(C)C)cc1 | 25µM | - | - | -
Cc1ccc(-c2cc(C(=O)N3CCN(S(=O)(=O)c4ccc(Br)cc4)CC3)[nH]n2)cc1C | - | . | . | -
COc1ccc(CCNC(=O)C(NS(=O)(=O)c2cccc3nsnc23)C(C)C)cc1OC (stereo not given) | - | - | - | 10µM
Cc1[nH]c2ccccc2c1/C=N/Nc1ccc(F)cc1F | 50µM | 30 | 31 | .
CCc1cccc(C)c1NC(=O)Cn1nc(C)c2nn(-c3ccc(Cl)cc3)c(C)c2c1=O | - | . | . | -
COc1ccc(-c2nc(-c3ccccc3OC)no2)cc1OC | - | 162 | 66 | -
CC(C)CN1CCN(Cc2cnc(-c3ccc(Cl)cc3)nc2)CC1CCO (stereo not given) | - | - | 13 | -
COc1ccc(-c2csc(N=C(N)N)n2)cc1 | - | 68 | 25 | -
O=C(CSc1ccc(Br)cc1)N1CCOCC1 | - | 46 | 27 | -
COc1ccc(CNC(=O)Cn2nc(C)c3nn(-c4ccc(Cl)cc4)c(C)c3c2=O)cc1 | - | . | . | -
Cc1ccc(NC(=O)CN2C(=O)N/C(=C/c3cc(C)n(-c4ccc(C(=O)O)cc4)c3C)C2=O)cc1 | 45µM | 84 | - | -
COc1ccc(OC)c(CNC(=O)c2ccc(-c3nc(CSc4ccccc4)c(C)o3)cc2)c1 | - | . | . | -
O=C(CSc1nc(=O)[nH]c2c1CCC2)NCc1ccc(F)cc1 | - | . | . | -
COc1ccc(C)cc1NC(=O)c1ccc2c(c1)OCO2 | - | 97 | 48 | -
Cn1cc([N+](=O)[O-])c(C(=O)Nc2nccs2)n1 | - | - | 30.4 | -
NC(=O)C1CC(=O)N(c2ccc(OCc3ccc(Cl)cc3)cc2)C1 (stereo not given) | - | 78.9 | 49.6 | -
Cc1ccc(SC(C)c2nc(-c3ccncc3)no2)cc1 (stereo not given) | - | - | - | ?
CCOC(=O)c1c(C)oc2ncnc(N3CCN(c4ccccc4)CC3)c12 | - | . | . | 28µM
O=C([O-])[C@@H]1[O][Sb+]([O][Sb+]2[O][C@H]([C@H](O)CO)[C@H](O)[C@H](C(=O)[O-])[O]2)[O][C@H]([C@H](O)CO)[C@@H]1O | . | - | - | .
